A number with no mark means an inactive call. How the calls were made is not given here.
What follows are compounds tested against Pantothenate synthetase (Mycobacterium tuberculosis (strain ATCC 25618 / H37Rv)) (UniProt P9WIL5) (assay: Recombinant Mtb pantothenate synthetase (PanC) inhibitors, coupled enzyme, confirmatory (AID 375;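 further: 0% = full reaction with vehicle and 100% = no enzyme background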)). Details: coupled enzyme assay; at 10 µM, active compounds read high.
Pantothenate synthetase (Mycobacterium tuberculosis (strain ATCC 25618 / H37Rv)), sequence (P9WIL5 whole entry, looked up): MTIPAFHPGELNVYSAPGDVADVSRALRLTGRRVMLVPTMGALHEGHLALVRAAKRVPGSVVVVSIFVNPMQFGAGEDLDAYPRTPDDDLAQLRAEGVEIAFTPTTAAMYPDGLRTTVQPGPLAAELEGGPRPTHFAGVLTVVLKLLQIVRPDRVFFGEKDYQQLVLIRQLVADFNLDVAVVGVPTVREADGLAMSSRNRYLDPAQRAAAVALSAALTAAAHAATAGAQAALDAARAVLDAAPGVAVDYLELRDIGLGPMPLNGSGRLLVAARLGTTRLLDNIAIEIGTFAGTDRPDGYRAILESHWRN
Work on `O=C(CCn1nc(-c2ccccc2)ccc1=O)N1CCCC1` yielded an inhibition of 0%.
In the case of `COc1ccccc1CNC(=O)CCn1c(=O)[nH]c2ccsc2c1=O`, the inhibition is reported as 2%.
`CCN1C(=O)/C(=C2\C=Cc3ccccc3N2CC)OC1=S` showed an inhibition of 11%.
For `CC(=O)O[C@]1(C(C)=O)CC[C@H]2[C@@H]3C=C(C)C4=CC(=O)CC[C@]4(C)[C@H]3CC[C@@]21C`, the inhibition was 0%.
Work on `CCOC(=O)c1[nH]c2ccc(F)cc2c1NC(=O)C(C)N1CCc2cc(OC)c(OC)cc2C1` (stereo not given) yielded an inhibition of 3%.
Work on `CC1Cc2ccccc2N1S(=O)(=O)c1ccc2c(c1)n(C)c(=O)c(=O)n2C` (stereo not given) yielded an inhibition of 0%.
`O=C(O)c1ccc(COc2c(F)c(F)c(F)c(F)c2F)o1` showed an inhibition of 0%.
For `Cc1ncc([N+](=O)[O-])n1CC(O)CCl` (stereo not given), the inhibition was 0%.
With `CCCOc1nc(N)c(C#N)c(-c2ccccc2F)c1C#N` the inhibition was 4%.
In the case of `CC(NC(=O)c1ccco1)C(c1cccs1)N1CCN(c2ccc(F)cc2)CC1` (stereo not given), the inhibition is reported as 0%.
Work on `O=C(CN(Cc1ccc(F)cc1)C(=O)Cn1nnc2ccccc21)NCC1CCCO1` (stereo not given) yielded an inhibition of 0%.
With `C/C(Cl)=C\Cn1c(Nc2ccc(C)cc2)nc2c1c(=O)n(C)c(=O)n2C` the inhibition was 3%.
For `Cc1nc2ncnn2c(N2CCC(C(=O)NC3CCCC3)CC2)c1Cc1ccccc1`, the inhibition was 1%.
`COC(=O)Cn1c(=O)c2c(nc3n2CC(C)CN3c2ccc(C)c(C)c2)n(C)c1=O` (stereo not given) gave an inhibition of 4%.
Compound `COC(=O)c1ccsc1NC(=O)CN1C(=O)CCC1=O` has an inhibition of 0%.
In the case of `CCC(=O)Nc1cccc(Br)c1`, the inhibition is reported as 2%.
`COc1ccc(CCNC(=O)CSc2nnc(CNc3ccc(Cl)cc3)o2)cc1OC` showed an inhibition of 0%.
In the case of `CCC(C)NCC(O)COCc1ccc(Cl)cc1` (stereo not given), the inhibition is reported as 4%.
Work on `COc1ccc(C(=O)NCCCCCC(=O)O)cc1OC` yielded an inhibition of 0%.
Compound `CCn1c(SCC(=O)NCc2ccco2)nc2c(c1=O)SC(C)C2` (stereo not given) has an inhibition of 8%.
`Cc1cnc(C(=O)OCC(=O)Nc2ccc(Oc3ccccc3)cc2)cn1` showed an inhibition of 0%.
`Cc1ccccc1-c1noc(N)c1C#N` showed an inhibition of 0%.
`C/C=C(\C)c1nnc(NC(=O)C(C)C)s1` was tested, and the inhibition was 1%.
In the case of `Cc1nc(SCCC(=O)O)c2ccccc2n1`, the inhibition is reported as 6%.
`Cc1cc2oc(=O)cc(CN3CCN(Cc4ccc5c(c4)OCO5)CC3)c2cc1C` showed an inhibition of 0%.
`O=c1c(O)c(-c2ccc(O)cc2O)oc2cc(O)cc(O)c12` showed an inhibition of 9%.
`CCOC(=O)c1c(C)oc2ccc(O)c(CN(C)C)c12` gave an inhibition of 0%.
Work on `COc1cc(C(=O)OCc2cc3ccccc3[nH]c2=O)cc(OC)c1OC` yielded an inhibition of 4%.
`CCCn1c(N2CCN(CC(=O)NCc3cccs3)CC2)nc2ccccc21` gave an inhibition of 9%.
`CC1CCN(C(=O)CSc2nnc(-c3ccc(S(=O)(=O)N4CCOCC4)cc3)n2C)CC1` showed an inhibition of 4%.
`CCOC(=O)N1CCN(C(=O)CN(c2ccc(C)cc2)S(=O)(=O)c2c(C)noc2C)CC1` showed an inhibition of 0%.
With `CCOC(=O)C1CCN(C(=O)COc2ccc(Cl)cc2Cl)CC1` the inhibition was 0%.
In the case of `O=c1c2ccccc2c(C=Nc2ccc(Cl)cn2)c(O)n1-c1cc(Cl)ccc1N1CCOCC1`, the inhibition is reported as 4%.
With `CN(C)S(=O)(=O)N1CCN(C(=O)N(c2ccccc2)c2ccccc2)CC1` the inhibition was 0%.
`COc1ccc2cc(C#N)c(SCC(=O)N3CCCC3)nc2c1` gave an inhibition of 7%.
In the case of `CCOC(=O)N1CCN(S(=O)(=O)c2ccc(OCC)c(C)c2)CC1`, the inhibition is reported as 0%.
Work on `N#CCC(=O)Nc1ncn(Cc2ccccc2Cl)n1` yielded an inhibition of 0%.
`C#CC(CO)N(CCN(Cc1ccccc1)C(C#C)CO)Cc1ccccc1` (stereo not given) showed an inhibition of 9%.
`CC(=O)O[C@]1(C(C)=O)CC[C@H]2[C@@H]3C[C@H](C)C4=CC(=O)CC[C@]4(C)[C@H]3CC[C@@]21C` gave an inhibition of 0%.
Compound `Cc1csc(NC(=O)CCCSc2nc3ccccc3s2)n1` has an inhibition of 0%.

— PubChem BioAssay
